In the library only some 1.5% were active in any assay of this set; here they are far more common.
NadD inh: inhibitors of S. aureus NadD, primary screen, biochemical, colorimetric, uHTS; inhibition, % at 20 µM; 0.78% of 360,000 active; Nicotinate-nucleotide adenylyltransferase NadD (Staphylococcus aureus N315); purified NadD enzyme, colorimetric absorbance read-out; AID 602399, 2012; in the data active means inhibition above about 26%
GC-A act: GC-A stimulated cGMP production enhancers – HEK293 GC-A cells, cGMP TR-FRET, EC30 ANP, primary screen | Atrial natriuretic peptide receptor 1 (Homo sapiens), P16066 | 0% at EC30 ANP, 100% saturating ANP | activation, % at 10 µM | 0.14% of 370,000 active; in the data active means activation above about 40%
Target sequence (P16066 whole entry, looked up): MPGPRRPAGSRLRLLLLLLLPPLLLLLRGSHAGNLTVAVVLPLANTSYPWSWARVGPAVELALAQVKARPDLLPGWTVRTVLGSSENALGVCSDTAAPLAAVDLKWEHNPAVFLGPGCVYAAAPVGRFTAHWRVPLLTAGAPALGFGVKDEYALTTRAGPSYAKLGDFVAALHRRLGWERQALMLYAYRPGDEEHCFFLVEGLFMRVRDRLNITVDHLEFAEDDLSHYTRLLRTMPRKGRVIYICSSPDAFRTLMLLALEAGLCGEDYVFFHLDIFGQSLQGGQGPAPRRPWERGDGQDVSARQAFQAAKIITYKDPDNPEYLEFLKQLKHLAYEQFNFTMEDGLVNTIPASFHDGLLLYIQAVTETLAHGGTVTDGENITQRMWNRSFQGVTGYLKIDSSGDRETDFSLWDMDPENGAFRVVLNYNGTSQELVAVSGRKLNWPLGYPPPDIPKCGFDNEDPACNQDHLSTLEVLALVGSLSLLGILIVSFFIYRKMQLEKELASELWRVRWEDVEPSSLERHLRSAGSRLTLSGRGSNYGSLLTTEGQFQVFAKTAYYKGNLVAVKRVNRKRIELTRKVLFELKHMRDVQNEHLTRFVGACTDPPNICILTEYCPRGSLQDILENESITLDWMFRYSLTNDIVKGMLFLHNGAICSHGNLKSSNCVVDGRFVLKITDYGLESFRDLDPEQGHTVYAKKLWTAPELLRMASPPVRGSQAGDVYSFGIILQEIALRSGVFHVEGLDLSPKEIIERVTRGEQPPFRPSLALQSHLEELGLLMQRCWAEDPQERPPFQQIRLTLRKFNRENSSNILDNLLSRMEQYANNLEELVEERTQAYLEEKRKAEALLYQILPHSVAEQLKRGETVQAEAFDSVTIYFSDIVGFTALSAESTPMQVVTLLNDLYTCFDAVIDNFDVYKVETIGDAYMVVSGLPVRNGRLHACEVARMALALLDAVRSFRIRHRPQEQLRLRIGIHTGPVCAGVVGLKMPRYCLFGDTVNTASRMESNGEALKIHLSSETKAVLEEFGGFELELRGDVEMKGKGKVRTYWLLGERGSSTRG
Neddylation inh: inhibitors of cullin neddylation, primary screen, biochemical, TR-FRET, uHTS, NAE and Ubc12. NEDD8-conjugating enzyme Ubc12 (Homo sapiens) + NEDD8-activating enzyme E1 regulatory …. inhibition, % at 25 µM. 0.58% of 360,000 active; in the data active means inhibition above about 36%
GC-B act: human GC-B receptor activators, primary screen, HEK293 GC-B cells, cGMP TR-FRET, EC30 CNP. 0.11% of 370,000 active. AID 1920062, 2024. Atrial natriuretic peptide receptor 2 (Homo sapiens), P20594. 0% at EC30 CNP, 100% saturating CNP. activation, % at 10 µM;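 active means activation at 10 µM reaching about 35% in either raw or pattern-adjusted values, limit read from the data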
* marks the source's active call; other numbers are inactive results; x = not tested or not shown.

SMILES	NadD inh	GC-A act	Neddylation inh	GC-B act
C=CCN1C(=O)[C@@H](CC(=O)NCCCN2CCCC2=O)[C@]2(C(=O)OC)CCCCC=C12	x	3	x	3
C[n+]1c2cc(N)ccc2cc2ccc(N)cc21	33*	-5	-326	-16
C#CCOCCOCCOCCNc1nc(N2CCN(C(=O)CCCCCCCCCCNC(=O)[C@@H](CCSC)n3cc(CCO)nn3)CC2)nc(N2CCN(C(=O)CCCCCCCCCCNC(=O)[C@H]([C@@H](C)CC)n3cc(CCCCN=C(N)N)nn3)CC2)n1	68*	x	-26	x
C=CCN1[C@H](Cc2ccccc2)COc2cc(N3CCSCC3)ccc2S1(=O)=O	x	1	x	4
O=C(CCc1[nH]c2ccccc2c1Sc1ccccc1)NCCO	-11	43*	7	16
COc1ccc(CCN2CC(O)=C(c3nc4ccccc4c(=O)[nH]3)C2=N)cc1OC	3	70*	38	-2
O=C(Cn1c(=O)n(Cc2ccco2)c(=O)c2c3c(sc21)CCCCC3)c1ccccc1	35*	-9	-20	-3
O=C(N[C@@H](Cc1cccnc1)C(=O)N1CCC[C@H]1C(=O)NC1CCCC1)c1ccccc1	x	-7	x	-1
Cc1cc(=O)oc2c(C)c(OC(C)C(=O)NCC3CCC(C(=O)O)CC3)ccc12 (configuration not stated)	-1	2	37	-3
Nn1c(SCC(=O)Nc2ccc(C(=O)O)cc2)nnc1-c1ccco1	x	3	x	1
COc1cccc(NC(=O)Nc2c(-c3ccc(C(F)(F)F)cc3)nc3ncccn23)c1	x	-4	x	4
COc1ccc(/C=N/NC(=O)c2cc3c(OC)ccc(OC)c3[nH]2)cc1O	3	-15	41*	-4
CC(C)N1CCc2c(sc(NC(=O)c3ccc4ccccc4c3)c2C(N)=O)C1	9	6	54*	-6
COc1cccc(/C=N/NC(=O)c2cc3cc([N+](=O)[O-])ccc3s2)c1O	43*	-7	-3	-6
O=C(OC12CCCN(C1)/C(=C/c1cccc(Cl)c1)C2)c1ccco1 (configuration not stated)	x	6	x	-1
CCCCN1CN2Cc3cc(OC)ccc3C2CS1(=O)=O (configuration not stated)	x	0	x	5
C#CCOCCOCCOCCNc1nc(N2CCN(C(=O)CCCCCCCCCCNC(=O)Cn3cc(C[C@@H](C)O)nn3)CC2)nc(N2CCN(C(=O)CCCCCCCCCCNC(=O)[C@H](CCCCN)n3cc(C[C@@H](C)CC)nn3)CC2)n1	44*	x	-19	x
CC(=O)N1C[C@@H](CO)[C@@H](N(C)C(=O)Nc2cccc3ccccc23)C[C@H]1c1ccccc1	x	4	x	8
CCC(=O)N1CCc2cc(Br)c(S(=O)(=O)N3CCC(C(=O)NCCCOC(C)C)CC3)cc21	x	-3	x	-3
O=c1c(-c2ccco2)nc2ccccc2n1C(c1ccccn1)c1nc2ccccc2[nH]1 (configuration not stated)	x	-5	8	-1
CC(C)(C)c1ccc(-c2nnc(SCC(=O)Nc3cccc4ccccc34)n2Cc2ccco2)cc1	x	-2	x	8
COc1ccc(-c2cc3ccccc3n2CC(O)CNC(CO)(CO)CO)cc1 (configuration not stated)	-6	4	45*	-3
O=C(CSc1nc2nn(-c3ccccc3)c(=O)c-2c2n1CCCCC2)c1ccc(O)c(O)c1	57*	x	-58	x
CC(C)(C)n1nnnc1C(c1cc2cc3c(cc2[nH]c1=O)OCCO3)N1CCSCC1 (configuration not stated)	0	1	47*	0
C=CCn1c(=O)c2c3c(sc2n2c(Nc4ccc(OC)cc4)nnc12)CCCC3	9	48*	2	54*
SMILES	NadD inh	GC-A act	Neddylation inh	GC-B act
O=C(N/N=C/c1sc(N2CCOCC2)nc1-c1ccccc1)c1ccccc1Cl	-1	1	x	-3
C#CCNc1cccc2c1S(=O)(=O)N[C@H](C)CO2	x	5	x	0
O=C(CN1C(=O)CCC1=O)Nc1nc(-c2ccc3ccccc3c2)cs1	-2	18	-33	-2
O=c1c(N=Nc2ccc(O)cc2)c(-c2ccccc2)[nH]n1-c1ccc([N+](=O)[O-])cc1	40*	-8	-3	1
CC(C)Oc1ccc(C(=O)N/N=C/c2ccc(-c3ccc(S(=O)(=O)Nc4ncccn4)cc3)o2)cc1	35*	1	48*	11
COC(=O)c1cc2c(c3c4cc(F)ccc4n(S(=O)(=O)c4cccc(C)c4)c13)C(=O)N(Cc1ccc(C(F)(F)F)cc1)C2	x	-1	x	-5
COc1ccc(-c2nnc(NC(=O)c3ccc(S(=O)(=O)N4CCCc5ccccc54)cc3)o2)cc1	86*	x	x	x
CCOc1cc(N2CCOCC2)c(OCC)cc1NC(=O)COC(=O)c1ccc([N+](=O)[O-])o1	-4	37	-29	37*
Cc1ccc(NC(=O)[C@@H]2CC(=O)O[C@@H]2c2ccccc2)c(C)c1	x	4	x	7
COc1cc(C(=O)Nc2sc3c(c2C(=O)NCc2ccco2)CCCC3)cc(OC)c1OC	-1	29	-50	41*
CC(/C=C/c1ccc(N(C)C)cc1)=N/N=C1/NC(=O)CC(C(=O)Nc2ccc(Cl)cc2)S1 (configuration not stated)	47*	-5	33	-1
Oc1ccc(-c2nc3ccc4ccccc4c3c3c2CCC3)cc1O	39*	-1	21	-2
C[C@H]1[C@H](C)CC[C@]2(C(=O)O)CC[C@]3(C)C(=CC[C@@H]4[C@@]5(C)C[C@@H](O)[C@H](O)C(C)(C)[C@@H]5CC[C@]43C)[C@H]12	35*	x	-7	x
Cc1ccc(-n2c(C)cc(/C=C3\SC(=O)NC3=O)c2C)cc1	9	1	2	-4
O=C(OCc1cc(=O)n2ccsc2n1)c1ccccc1NCCO	1	1	39*	-2
COc1cccc2cc(-c3nc(-c4cccs4)cs3)c(=O)oc12	22	9	46*	-5
O=C(CSc1nnc2ccc(-c3ccc(F)cc3)nn12)NCC1CCCO1 (configuration not stated)	-6	2	40*	-1
O=C(O)C1CCN(C(=O)c2ccccc2N2C(=O)[C@@H]3Cc4c([nH]c5ccccc45)C(c4cccc(Cl)c4)N3C2=O)CC1 (some centres not stated)	11	53*	13	58*
O=C(CSc1nc2nn(-c3ccccc3)c(=O)c-2c2n1CCCCC2)Nc1ccc(F)c(F)c1	39*	-2	-16	-3
COC(=O)[C@]12C[C@H](CC(=O)NCCCN3CCCC3=O)C(=O)N(CCc3ccc(OC)c(OC)c3)C1=C[C@H](C(C)(C)C)O[C@@H]2C	x	2	x	1
Cc1ccc(C(=O)CCS(=O)(=O)c2ccc(Br)cc2)cc1	-4	46*	-28	-5
Cc1cccn2c(=O)c3cc(C(=O)NC4CCCC4)sc3nc12	5	11	64*	3

Bioassay records (PubChem)
